Assay outcomes: PubChem, National Center for Advancing Translational Sciences (NCATS)
ELG1 repair inh – inhibitors of ELG1-dependent DNA repair in HEK293T cells. 330,000 tested, 2.3% active. HEK293T ELG1-luciferase reporter, luminescence, 16 h; DNA damage induced by 5-fluorouridine. Potency, µM (series often up to 46.1 µM), inactives show at the highest dose activity change, negative = inhibition, hits mostly inhibitors; further: on the % scale 0 is the no-effect control and ±100 the full control effect; nearly all actives have a fitted effect of over 55% in size
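5-Fluorouridine DNA damage + compound/DMSO, 2,000 cells/well, 16 h, 37 °C/5% CO2. ONE-Glo, 30 min RT, luminescence. Readout = decrease in reporter signal.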
ELG1 genotox – induces genotoxicity in HEK293T cells with luciferase-tagged ELG1 | AID 504466 | Potency, µM (highest dose often 46 µM), without a hit: at the top dose activity change, positive = activation, most hits filed as activators | 330,000 tested, 1.3% active | HEK293T ELG1-luciferase reporter, luminescence, 16 h; further: % of control where 0% means no effect; nearly all actives have a fitted effect of over 60% in size
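Luminescence read-out: rising ELG1-luciferase signal, reflecting elevated ELG1 protein under genetic stress, flags genotoxic compounds. Cells were treated for 16 hr at 37 °C before ONE-Glo detection.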
SMN2 splice enh – SMN2 splice variant enhancement; HEK293 SMN2-luciferase splicing reporter, luminescence, 30-36 h; Potency, µM (highest dose often 46.1 µM), without a hit: top-dose activity change, positive = activation, usual class: activators; 210,000 tested, 2.8% active; AID 1458; further: % of control where 0% means no effect; nearly all actives have a fitted effect of over 55% in size
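HEK293 cells carry an SMN2 […]–luciferase reporter in which exon 7 inclusion puts luciferase in frame. Cells were plated 10-12 h before compound addition, then incubated 30-36 h at 37C. ONE-Glo luminescence was read; sodium butyrate at 4.5 mM final served as control.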
Rab9 promoter act – activates the Rab9 promoter. Huh7 Rab9 promoter-luciferase reporter, luminescence, 24 h. Potency, µM (highest dose often 9.22 µM), inactives show at the top dose activation, negative = inhibition, usual class: activators. 320,000 tested, 2.8% active; further: % of control where 0% means no effect; nearly all actives have a fitted effect of over 60% in size
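Huh7 cells stably carrying Rab9 promoter–luciferase reporter, plated 1500 cells/well, compound added after 2 h and incubated 24 h at 37 °C; luciferase luminescence then read after 10 min with detection reagent.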
FLuc counter – inhibits or activates purified firefly luciferase, miR-21 counter-screen; P08659; Potency, µM (top dose mostly 57.5 µM), for the others: at the highest dose activity change, negative = inhibition, most hits filed as inhibitors; 360,000 tested, 6.9% active; purified FLuc, Km substrates, luminescence inhibition;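 further: plate controls were vehicle for no effect and reference inhibitor for full effect; nearly all actives have a fitted effect of over 55% in size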
Target sequence (P08659 whole entry, looked up): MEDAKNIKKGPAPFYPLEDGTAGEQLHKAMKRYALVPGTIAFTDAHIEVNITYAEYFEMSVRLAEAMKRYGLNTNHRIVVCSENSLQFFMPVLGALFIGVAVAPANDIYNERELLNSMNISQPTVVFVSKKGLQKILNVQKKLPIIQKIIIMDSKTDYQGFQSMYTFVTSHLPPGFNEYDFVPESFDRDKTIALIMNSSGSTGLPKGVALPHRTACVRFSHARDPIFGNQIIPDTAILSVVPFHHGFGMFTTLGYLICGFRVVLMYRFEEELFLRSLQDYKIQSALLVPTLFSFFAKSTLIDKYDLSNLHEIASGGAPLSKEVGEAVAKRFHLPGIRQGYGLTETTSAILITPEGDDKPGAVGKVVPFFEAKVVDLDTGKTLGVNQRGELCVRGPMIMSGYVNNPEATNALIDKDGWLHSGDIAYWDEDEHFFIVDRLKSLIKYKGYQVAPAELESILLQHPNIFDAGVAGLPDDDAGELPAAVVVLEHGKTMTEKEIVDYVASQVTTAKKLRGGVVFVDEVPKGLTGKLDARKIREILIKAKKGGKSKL
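Biochemical qHTS of compounds, final roughly 60 µM downward over six points, against 10 nM purified firefly luciferase using Km concentrations of substrates (10 uM D-luciferin, 10 uM ATP) in Tris acetate pH 7.5 buffer; luminescence output.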
NPC1 promoter act – NPC1 promoter activation; Huh7 NPC1 promoter luciferase reporter, 24 h; Potency, µM (series often up to 9.22 µM), without a hit: at the top dose activation, actives largely listed as activators; 320,000 tested, 2.4% active; further: % of control where 0% means no effect; nearly all actives have a fitted effect of over 60% in size
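Luciferase expression driven by the NPC1 promoter was measured in stably transfected Huh7 cells after a 24 h compound incubation, using a luciferase reagent and a luminescence read.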
Starred values were filed as active, the others as inactive; ? = inconclusive; / = no result given; [ ] = another dose, or the depositor's remark. Hits are enriched below; roughly 9.2% of the tested compounds scored in any of these assays. The call rests on the fitted dose curve; in most records, active means well fitted curve in the direction sought with a large enough effect; inconclusive means small, poorly fitted or top-dose-only effect, or another doubt; inactive means no such curve, though single readings can be large; an effect the other way counts as inactive or inconclusive. Potency means the concentration at half of the fitted maximal effect.

SMILES	ELG1 repair inh	ELG1 genotox	SMN2 splice enh	Rab9 promoter act	FLuc counter	NPC1 promoter act
CCN(CC)C(=S)SCC(=O)c1ccccc1	?	?	12.6µM*	2.82µM*	12µM*	2.24µM*
CCN(CC)S(=O)(=O)c1nnc(NC(=O)c2ccc(C(C)C)cc2)s1	/	/	/	/	9.53µM*	/
OCC[C@@H]1C[C@@H](O)[C@H](O)[C@]2(CCc3ccccc3CO2)O1	8.4%	0.6%	/	2.1%	-0.2%	-2.8%
CC(=O)Nc1ccc(Nc2nc(C)c([N+](=O)[O-])c(Nc3ccccc3)n2)cc1	14.6µM*	-16.4%	-59.3%	-16.2%	5.0%	-5.8%
COc1ccc(C2=NNC(=Nc3cc(S(=O)(=O)N(C)C)ccc3C)SC2)c(OC)c1	14.6µM*	-16.7%	/	-19.2%	-12.0%	-3.5%
Cc1ccc(N=Nc2c(C)[nH]n(-c3ccccc3)c2=O)cc1Br	3.0%	1.1%	/	17.5%	-2.3%	18.1%
COc1ccc(-c2nc3n(n2)C(c2ccc(OC)cc2)C(C(=O)Nc2cccnc2)=C(C)N3)cc1 (stereo not given)	/	/	-8.8%	/	-1.4%	/
COc1cc(NC(=O)COC(=O)/C=C/c2c(C)nn(-c3ccc(F)cc3)c2Cl)cc(OC)c1	?	1.1%	4.8%[1.84 µM]	-7.5%	-3.9%	-0.7%
O=C(Cc1cccs1)N/N=C/C(Cl)=C/c1ccccc1	?	?	?	3.55µM*	-10.3%	?
CC(C)(C)c1ccc(/C=N/Nc2cccc(C(=O)O)c2)cc1	?	0.146µM*	0.1µM*	1.12µM*	0.169µM*	0.501µM*
CC(OC(=O)c1ccc(-c2ccc(O)cc2)cc1)C(=O)NC1CCCCC1C (stereo not given)	7.6%	0.1%	/	-1.4%	-0.1%	-1.4%
Cc1cccc(C)c1NC(=O)CCCSc1nnc(-c2ccc(F)cc2)n1-c1ccccc1	16.4µM*	-7.3%	-55.7%	-3.4%	2.1%	-4.5%
Cc1cccc(N2CCN(c3ncnc4c3cnn4-c3ccc(Cl)cc3)CC2C)c1 (stereo not given)	/	/	/	/	-1.6%	/
CCOC(=O)N1CCN(C(=O)c2ccc3nc(-c4ccccc4)c(-c4ccccc4)nc3c2)CC1	23.1µM*	-10.4%	/	-0.6%	3.1%	-2.5%
CC(CNC(=O)CCn1ccc2cc(S(=O)(=O)N3CCCC3)ccc21)c1ccccc1 (stereo not given)	-19.5%	-7.6%	/	-3.8%	6.1%	-0.8%
Cc1ccc(NC(=O)Nc2cccn(Cc3c(F)cccc3Cl)c2=O)cc1	-25.1%	6.5%	-4.6%	19.4%	7.57µM*	18.8%
O=C(NCC1CCCO1)c1ccc(COc2ccccc2)cc1 (stereo not given)	0.5%	-2.4%	/	2.3%	0.8%	-4.1%
COc1ccc(/C=C/C2=Nc3ccccc3NC(C)(C)C2)cc1OC	?	-4.7%	/	?	6.01µM*	29.0%
COC(=O)c1c(NC(=S)NC(=O)c2ccco2)sc2c1CCCC2	?	8.0%	-5.2%	-6.2%	?	-11.4%
COc1ccc(-c2cn(Cc3ccc([N+](=O)[O-])cc3)nn2)cc1	-1.3%	2.7%	/	9.8%	?	-0.3%
O=C1c2cccnc2C(=O)N1Cc1ccc(S(=O)(=O)N2CCOc3ccc(Cl)cc32)cc1	23.6%	-3.3%	/	0.2%	2.9%	2.1%
Cc1ccccc1C(=O)N1CCc2cc(-c3nc(NC(=O)Cc4ccc5c(c4)OCO5)sc3C)ccc21	?	-0.4%	-64.4%	-19.9%	1.7%	-23.2%
CC(C)CN(C(=O)CSc1nnc(C2CC2)n1-c1ccccc1)C1CCS(=O)(=O)C1 (stereo not given)	29.7%	-0.6%	/	0.6%	7.7%	-3.4%
Cc1ccccc1Cn1cc(CCC(=O)NCc2cccc(Br)c2)c2ccccc21	/	/	/	/	-6.7%	/
Cc1ccc2c(c1)COc1c3ccc(C(=O)O)cc3nn1-2	?	-0.6%	/	?	1.35µM*	-22.0%
SMILES	ELG1 repair inh	ELG1 genotox	SMN2 splice enh	Rab9 promoter act	FLuc counter	NPC1 promoter act
CC(CNC(=O)C1CCN(C(=O)c2cc3sccc3n2C)CC1)c1ccccc1 (stereo not given)	/	/	?	/	1.9%	/
CC(C)(C)c1ccc(/C=C/C(=O)N2CCN(c3ncccn3)CC2)cc1	-8.0%	-3.1%	-3.7%	-2.9%	23.9µM*	-3.4%
CCC1SC(=NC(=O)c2ccc(Cl)c(Cl)c2)NC1=O (stereo not given)	?	?	?	22.9%	23.9µM*	23.2%
CCOC(=O)c1ccc(NC(=O)C(C)N(c2ccc(OCC)cc2)S(C)(=O)=O)cc1 (stereo not given)	/	/	5.6%	/	4.2%	/
c1ccc(CCNc2nc3ccccc3s2)cc1	?	?	-11.6%	?	19µM*	?
O=C(Oc1ccc2ccc(O)cc2c1)C1CCCCC1	-0.4%	-4.5%	1.4%	-4.0%	16.9µM*	0.6%
C=CCn1c(=S)[nH]c2ccc(Br)cc2c1=O	?	-13.9%	-6.5%	-4.2%	2.1%	-0.2%
N#CCCn1nc(-c2ccccc2)cc1Nc1ccccc1NC(=O)C(F)(F)F	-9.8%	-0.1%	-8.0%	-0.7%	3.0%	-0.7%
COC(=O)[C@H](CC(C)C)NC(=O)NCc1ccc(Cl)cc1	?	1.5%	/	-4.7%	-0.9%	-0.2%
CCC(=O)c1ccc(OCC(=O)OCC(=O)N2c3ccccc3CC2C)cc1 (stereo not given)	?	1.2%	/	3.6%	-1.1%	2.0%
Cc1ccc(N2CC(C(=O)OCC(=O)Nc3ccccc3F)CC2=O)cc1 (stereo not given)	0.0%	11.7%	?	21.2%	1.3%	25.9%
NC(=O)C1=C[C@H](C2CCCCC2)C[C@H](OCc2ccc(CO)cc2)O1	?	2.91µM*	/	3.16µM*	10.7µM*	2.51µM*
Cc1nnnn1/C(=C\c1ccccc1)C(=O)OCC(=O)NC1CCCCC1	?	-9.9%	/	-0.1%	1.5%	-10.1%
Cc1cccc(NC(=O)/C=C/c2cccs2)n1	?	?	3.16µM*	2.51µM*	4.78µM*	2.82µM*
c1cc2c(cc1NC1CCCCCC1)OCO2	?	3.6%	/	9.6%	?	-2.6%
CC1CCCCC1Nc1ncnc2sccc12 (stereo not given)	-10.2%	-37.1%	/	-6.9%	-0.4%	-1.3%
Cc1cc(NC(=O)c2ccc(F)cc2)no1	?	?	/	?	16.9µM*	?
N#C/C(=C/Nc1ccccc1)c1ccsc1	/	/	-3.1%	/	?	/
CN(C)c1cccc(C(=O)N/N=C/c2ccccc2F)c1	?	1.03µM*	1.41µM*	0.355µM*	0.601µM*	0.708µM*
CCOC(=O)C1=C(C)N(C[C@@H]2CC[C@@H](Cc3ccc(-c4ccccc4)cc3)O2)C(=O)NC1c1cccc([N+](=O)[O-])c1 (stereo not given in full)	-9.3%	-1.2%	/	/	/	/
Cc1ccc2cc(CCNC(=O)c3ccc4c(c3)OCO4)c(=O)[nH]c2c1C	?	-11.6%	-11.6%	-4.6%	1.9%	-0.1%
O=C(Nc1ccccc1)c1cc2ccc3ccccc3c2s1	?	?	/	?	5.36µM*	?
